Hits are enriched below; roughly 11% of the tested compounds scored in any of these assays.
FLuc inh: Firefly luciferase inhibition profiling of diverse chemical library using quantitative high-throughput screening | purified P. pyralis luciferase, luminescence, biochemical | Potency, µM (doses to about 115 µM), usual class: inhibitors | 76,000 tested, 2.5% active | Luciferin 4-monooxygenase (Photinus pyralis), P08659; note: nearly all actives have a fitted effect of over 65% in size
Target sequence (P08659 whole entry, looked up): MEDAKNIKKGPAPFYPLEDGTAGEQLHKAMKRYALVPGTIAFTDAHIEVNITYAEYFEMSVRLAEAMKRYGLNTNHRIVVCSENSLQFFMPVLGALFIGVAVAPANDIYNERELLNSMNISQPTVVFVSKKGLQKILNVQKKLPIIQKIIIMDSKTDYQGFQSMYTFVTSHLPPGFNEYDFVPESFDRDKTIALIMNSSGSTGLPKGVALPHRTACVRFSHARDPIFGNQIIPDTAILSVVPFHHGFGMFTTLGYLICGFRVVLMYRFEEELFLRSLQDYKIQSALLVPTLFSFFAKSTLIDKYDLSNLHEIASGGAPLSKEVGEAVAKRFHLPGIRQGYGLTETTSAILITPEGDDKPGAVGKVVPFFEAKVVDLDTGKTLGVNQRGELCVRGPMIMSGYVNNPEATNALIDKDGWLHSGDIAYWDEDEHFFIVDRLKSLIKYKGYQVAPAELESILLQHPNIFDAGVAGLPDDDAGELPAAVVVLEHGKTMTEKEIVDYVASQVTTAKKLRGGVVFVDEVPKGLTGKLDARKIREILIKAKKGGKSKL
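Purified 10nM P. pyralis luciferase with 10uM D-luciferin and 10uM ATP in 50mM Tris acetate pH 7.5, 10mM Mg acetate, 0.01% Tween-20, 0.05% BSA. qHTS titration; luminescence read by CCD imager.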
hNpr1 antagonist: Natriuretic polypeptide receptor (hNpr1) antagonism - Primary qHTS; 76,000 tested, 1.6% active; AID 1347048, 2019; Atrial natriuretic peptide receptor 1 (Homo sapiens), P16066; HEK293 hNpr1 GloSensor cGMP, ANP-stimulated luminescence; Potency, µM (doses to about 46.3 µM), actives largely listed as inhibitors; calls by dose curve; note: nearly all actives have a fitted effect of over 60% in size
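HEK293 cells stably expressing human Npr1 and cGMP GloSensor pGS-40F, loaded 2 h with 2% GloSensor reagent, given compound 30 min at room temperature. Luminescence read before and 20 min after 0.1 nM hNppA.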
NIH3T3 tox: Cytotoxic Profiling in NIH 3T3 Cell Line of Diverse Libraries Using Quantitative High-Throughput Screening; NIH 3T3 viability, CellTiter-Glo ATP luminescence, 48-72 h; Potency, µM (highest dose often 96.7 µM), usual class: inhibitors; 94,000 tested, 4.3% active; AID 1345082, 2018; note: nearly all actives have a fitted effect of over 55% in size
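Cytotoxicity was measured by CellTiter-Glo ATP luminescence after 48 or 72 h compound exposure at 37 °C. Mouse NIH 3T3 fibroblasts were seeded at 400 cells/well and dosed by 23 nL pin transfer.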
HEK cytotox: Cytotoxic Profiling in HEK 293 Cell Line of Diverse Libraries Using Quantitative High-Throughput Screening; HEK 293 viability, ATP luminescence (CellTiter-Glo), 48-72 h; Potency, µM (titrated, usually from 115 µM), usual class: inhibitors; 94,000 tested, 6.6% active; note: nearly all actives have a fitted effect of over 60% in size
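Luminescence from cellular ATP, measured with CellTiter-Glo, indicates HEK 293 viability. Cells plated at 250 cells/well are treated with compound for 48 or 72 hr at 37 degree Celsius before reagent addition.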
Hits are given with their value. Unless noted, calls come from the whole dose curve; as a rule, active = well fitted curve in the direction sought with a large enough effect; inconclusive = small, poorly fitted or top-dose-only effect, or another doubt; inactive = no such curve, though single readings can be large; an effect the other way counts as inactive or inconclusive.

Cc1ccc(C(=O)N2CCC3(CC2)N=C(c2ccc(C)cc2)NO3)cc1 was read as FLuc inh 35µM, hNpr1 antagonist inactive, NIH3T3 tox inactive and HEK cytotox inactive.
Screening O=C(NCC1CC1)c1ccc2nnc(C3CC3)n2c1 returned NIH3T3 tox inactive and HEK cytotox inactive.
For Cn1ccnc1CN1CCOc2cc([S+](=O)([O-])Nc3ccccc3)ccc2C1 the results were FLuc inh inactive, hNpr1 antagonist inactive, NIH3T3 tox inactive and HEK cytotox 112µM.
CC(C)CNC(=O)N1CCC(Cc2noc(C3CCOCC3)n2)C1 (centres undefined) was read as NIH3T3 tox inactive and HEK cytotox inactive.
`CC(C)[C@@H]1CN(C(=O)c2cc(N3CCCCC3)ccc2Cl)C[C@H]1N(C)C` gave FLuc inh inactive, hNpr1 antagonist inactive, NIH3T3 tox inconclusive and HEK cytotox 40µM.
Screening COCc1ccc2c(c1)c(OC(C)(C)C(=O)Nc1ccccn1)nn2Cc1ccccc1 returned FLuc inh inactive, hNpr1 antagonist inactive, NIH3T3 tox inconclusive and HEK cytotox 63µM.
Cc1ccc(C)c(N2CCN(C(=O)c3cc4n(n3)CC(c3ccc(Cl)cc3)OC4)CC2)c1 (centres undefined) was read as FLuc inh inactive, hNpr1 antagonist inactive, NIH3T3 tox inconclusive and HEK cytotox 44.7µM.
Cn1cc(CN2C[C@@H](F)[C@@H](OCc3nc4ccc(C#N)cc4[nH]3)C2)c2ccccc21 was read as FLuc inh inactive, hNpr1 antagonist inconclusive, NIH3T3 tox 89µM and HEK cytotox 89µM.
CCC(c1ccccc1)N1Cc2cc(NS(=O)(=O)c3ccc(F)cc3)ccc2OC(C)C1=O (centres undefined) was read as FLuc inh inactive, hNpr1 antagonist inactive, NIH3T3 tox 14.1µM and HEK cytotox inconclusive.
Screening CCc1nc2c(c(-c3ccc(OC)cc3)n1)CCN(Cc1ccc(C#N)cc1)CC2 returned NIH3T3 tox inactive and HEK cytotox inconclusive.
`Cc1ccc(-n2c(C3CCN(C(=O)c4ccc5cc[nH]c5c4)CC3)n[nH]c2=O)cc1` gave FLuc inh inactive, hNpr1 antagonist inactive, NIH3T3 tox 32µM and HEK cytotox inactive.
`CCOC(=O)C1(Cc2cccc(C(F)(F)F)c2)CCN(Cc2ccc(COC)o2)CC1` gave FLuc inh inactive, hNpr1 antagonist inconclusive, NIH3T3 tox inconclusive and HEK cytotox inconclusive.
`Cc1nc(-c2ccc(F)cc2)n(CC(=O)Nc2ccc(C(F)(F)F)cc2)c(=O)c1CCO` gave FLuc inh inactive, hNpr1 antagonist inactive, NIH3T3 tox inconclusive and HEK cytotox inconclusive.
`O=C(NCc1ccccc1F)c1ccc2c(c1)CN(Cc1cccc(F)c1)CCO2` gave FLuc inh inactive, hNpr1 antagonist inactive, NIH3T3 tox inconclusive and HEK cytotox inconclusive.
O=C(Nc1cccc(C(F)(F)F)c1)N[C@H]1CO[C@H]2[C@@H]1OC[C@H]2OC(=O)Nc1ccccc1 was read as FLuc inh inactive, hNpr1 antagonist inactive, NIH3T3 tox inconclusive and HEK cytotox inconclusive.
CCn1cc(-c2cc3c(cn2)CN(Cc2cccnc2)CCN3)cn1 was read as FLuc inh 63.1µM, hNpr1 antagonist inactive, NIH3T3 tox inactive and HEK cytotox inconclusive.
For Cc1cccc(C2c3cc(OCc4nc(C(=O)NC(C)C)co4)ccc3CCN2C(=O)C2CC2)c1 (centres undefined) the results were FLuc inh inactive, hNpr1 antagonist inactive, NIH3T3 tox 14.1µM and HEK cytotox 17.8µM.
`NC(=O)c1cccc(-c2cc3c(cn2)CN(Cc2ccncc2)CCN3)c1` gave FLuc inh inconclusive, hNpr1 antagonist inactive, NIH3T3 tox inconclusive and HEK cytotox inactive.
Screening O=C(O)CCCC(=O)N1Cc2ccccc2CC2(CCCN(CCc3ccccc3)C2)C1 (centres undefined) returned NIH3T3 tox inconclusive and HEK cytotox inactive.
Screening Cc1c(Cn2ccnc2-c2cc(C#CCO)cs2)oc2ccccc12 returned FLuc inh inactive, hNpr1 antagonist inactive, NIH3T3 tox inconclusive and HEK cytotox inconclusive.
`Cc1cccc(CN2CCNc3cnc(Oc4ccccc4)cc3C2)c1` gave FLuc inh inactive, hNpr1 antagonist inactive, NIH3T3 tox inactive and HEK cytotox 89µM.
CC(=O)Nc1cccc(-c2cc(C(=O)NCc3c(C)cc(C)[nH]c3=O)c3c(c2)N(C(C)C)CCO3)c1 was read as FLuc inh inactive, hNpr1 antagonist inactive, NIH3T3 tox 45µM and HEK cytotox inconclusive.
Screening O=C(Nc1ccc(Cl)nc1)c1c[nH]c2cccnc12 returned NIH3T3 tox inconclusive and HEK cytotox inactive.
For O=C(C1CCCC1)N1CC2(CCN(Cc3cccnc3)C2)Cc2ccccc21 (centres undefined) the results were NIH3T3 tox inconclusive and HEK cytotox 45µM.
CC(C)c1ccc(C(=O)N2CCC(Oc3ccc(C(=O)N(C)C)cn3)CC2)cc1 was read as FLuc inh inactive, hNpr1 antagonist inactive, NIH3T3 tox inactive and HEK cytotox inconclusive.
`CC1=C[C@@H](CNCc2ccccn2)[C@H](C(C)C)C[C@H]1Cc1nnc(-c2ccccc2F)o1` gave FLuc inh inactive, hNpr1 antagonist inactive, NIH3T3 tox inconclusive and HEK cytotox 22µM.
Screening O=[S+]([O-])(Nc1nncs1)c1ccc2c(c1)OCCN(Cc1cncc(F)c1)C2 returned FLuc inh inactive, hNpr1 antagonist inactive, NIH3T3 tox 28µM and HEK cytotox inactive.
COc1cccc(Nc2nc(-c3c(C)noc3C)cc3cc(CN(C)C)oc23)c1 was read as FLuc inh inactive, hNpr1 antagonist inactive, NIH3T3 tox 45µM and HEK cytotox 45µM.
CC(C)n1cnnc1CC1CCCN(C(=O)COc2ccccc2)C1 (centres undefined) was read as FLuc inh inactive, hNpr1 antagonist inactive, NIH3T3 tox inactive and HEK cytotox inactive.
Cc1ccc(-c2ccc3ncn(Cc4ccccn4)c(=O)c3n2)c(C)c1 was read as FLuc inh inactive, hNpr1 antagonist inactive, NIH3T3 tox 25µM and HEK cytotox inactive.
`CC(C)(C)C(=O)N1CC[C@@H](CC(=O)O)[C@@H](CC2=NCCc3ccc(C(C)(C)C)cc32)C1` gave FLuc inh inactive, hNpr1 antagonist inactive, NIH3T3 tox 100µM and HEK cytotox inactive.
Screening C#CCNC(=O)c1nc(-c2cccc(C(F)(F)F)c2)c2cnccn12 returned FLuc inh inactive, hNpr1 antagonist inconclusive, NIH3T3 tox inconclusive and HEK cytotox inconclusive.
For COc1cccc(CN2Cc3cc(NC(=O)c4ccc([N+](=O)[O-])cc4)ccc3OCC2=O)c1OC the results were FLuc inh inactive, hNpr1 antagonist inconclusive, NIH3T3 tox inconclusive and HEK cytotox 40µM.
CC(C)NC(=O)C1CCCN1Cc1ccc(-c2cncnc2)cc1 (centres undefined) was read as NIH3T3 tox inactive and HEK cytotox inactive.
Screening CN(CC#N)C(=O)[C@@H]1CCCN1c1ccnc2ccnn12 returned NIH3T3 tox inactive and HEK cytotox inactive.
For O=C(NC1CCN(c2nc3ncccc3o2)C1)c1ccccc1Cl (centres undefined) the results were NIH3T3 tox inactive and HEK cytotox inactive.
